Consider 40 molecules from PubChem BioAssay (Tox21).

Inconclusive results are not listed. Unmarked numbers belong to inactive results. Active and inactive are the calls of the source. The call rests on the fitted dose curve; in most records, active means well fitted activation curve with a large enough effect in the repeat runs; inconclusive means weak or mixed curves; inactive means flat fitted curve, though single readings scatter.
On the % scale 0 is the no-effect control and ±100 the full control effect.

The assay in a line: A CellTox Green Cytotoxicity Assay to monitor cytotoxicity in HEK293 cells - 24 hour (AID 1224875). Further: nearly all actives have a fitted effect of over 45% in size. The following applies: CellTox Green fluorescence, active compounds read high; series mostly up to 76.8 µM. The source says:
National Center for Advancing Translational Sciences [NCATS]
NIH Chemical Genomics Center [NCGC]
U.S. Environmental Protection Agency [EPA]
National Institutes of Environmental Health Sciences [NIEHS]
National Toxicology Program [NTP]
Cell-based models are critical for drug discovery. Determining the natural cytotoxic effects resulting from test compounds is an essential research activity. A CellTox Green Cytotoxicity Assay to monitor cytotoxicity in real time of continues cell culture during 40 hours of the compound treatment was used to screen Tox21 10K library compounds in Hek293 cells. CellTox Green Cytotoxicity Assay is a nonlytic, homogeneous, biofluorescent method to measure cytotoxicity in cell culture after experimental manipulation. The assay system uses a proprietary asymmetric cyanine dye that is excluded from viable cells but preferentially stains the dead cell's DNA. […] Viable cells produce no appreciable increases in fluorescence. Therefore, the fluorescence signal produced by the binding interaction with dead cell DNA is proportional to cytotoxicity.
The mixture of Hek293 cell suspension and reagents were dispensed at 600cells/6 ul/well in 1536-well tissue culture treated black solid bottom plates using a Multidrop dispenser. After the assay plates were incubated at a 37 C/5% CO2 incubator for 5 hours, 23 nL of compounds dissolved in DMSO, positive and negative controls was transferred to the assay plate by a pintool work station. The plates were incubated at 37 C for 40 hours. The fluorescence intensity were measured at 0h, 8h, 16h, 24h, 32h and 40h time points using ViewLux plate reader during compound treatment.
As for `CC(C)CCCCOC(=O)c1ccccc1C(=O)OCCCCC(C)C`, the molecule was called inactive.
Same read-out and setting: next, `Nc1ccc([N+](=O)[O-])c(N)c1`: “inactive”.
Take `CCCC/C=C/C=C\C=O`: the outcome was inactive.
On the same count and under the same terms, next, `CCCCOCCOC(=O)COc1nc(Cl)c(Cl)cc1Cl`: “inactive”.
On the same count and under the same terms, to `CC(C)(C)c1cc(CCC(=O)NN)cc(C(C)(C)C)c1O` belongs “inactive”; to `O=C(OCC(COC(=O)c1cccnc1)(COC(=O)c1cccnc1)COC(=O)c1cccnc1)c1cccnc1`, “inactive”; to `C=COCCOCCOCCOC=C`, “inactive”.
Turning to `N[C@@H](CCC(=O)N[C@@H](CS)C(=O)NCC(=O)O)C(=O)O`, the activity change is 1.6% [at 15.8 µM].
Turning to `CC(C)CC(=O)O`, the molecule was called inactive.
`CCCCCCCCOS(=O)(=O)O`: the outcome was inactive.
The same measure, in the same setting: to `CCc1ccc(C=O)cc1` belongs “inactive”.
Still for that read-out and setting: to `CC(=O)Nc1ccc(S(=O)(=O)Cl)cc1` belongs “inactive”.
For the molecule `CC(C)(C)OC(=O)c1ccc(O)cc1`, the molecule was called inactive.
Turning to `O=C(O)C(=O)Cc1ccccc1`, the molecule was called inactive.
Same read-out and setting: to `CCCOC(=O)C(C)O` (stereo not given) belongs “inactive”; to `CC(CO)c1ccccc1` (stereo not given), “inactive”.
The same measure, in the same setting: next, `CC(C)(C)c1nnc(NS(=O)(=O)c2ccc(N)cc2)s1`: “inactive”; `CN(CCOc1ccc(NS(C)(=O)=O)cc1)CCc1ccc(NS(C)(=O)=O)cc1`: “inactive”.
In the case of `BrCc1cccc(Oc2ccccc2)c1`, the result was inactive.
`O=C(NCC(O)CO)c1c(I)c(C(=O)NCC(O)CO)c(I)c(N(CCO)C(=O)CO)c1I` (stereo not given): the call was inactive.
On the same count and under the same terms, next, `CCOC(=O)c1ccc(OC(=O)CCCCCN=C(N)N)cc1`: “inactive”; `CC(=O)NCc1c(I)c(NC(C)=O)c(I)c(C(=O)O)c1I`: “inactive”; `C=C(C)C(=O)OCCOP(=O)(O)OCCOC(=O)C(=C)C`: “inactive”.
Turning to `CCCCOC(=O)c1ccccc1`, the result was inactive.
Same read-out and setting: to `COCCOCCOCCOCCOCCO` belongs “inactive”; to `Nc1nnc(-c2cccc(Cl)c2Cl)c(N)n1`, “inactive”.
Turning to `CN1CCN(CC(=O)N2c3ccccc3C(=O)Nc3cccnc32)CC1`, the activity change is -2.09% [at 6.97 µM].
Take `C=C(C)C(=O)OCC(C)(C)COC(=O)C(=C)C`: the call was inactive.
In the case of `Cc1cccc(C)c1NC(=O)c1ccccc1C(=O)O`, the result was inactive.
On the same count and under the same terms, next, `CCOc1cc([N+](=O)[O-])c(OCC)cc1N1CCOCC1`: “inactive”; `NS(=O)(=O)c1cc2c(cc1Cl)CN(C1CCCCC1)C2=O`: “inactive”.
On the same count and under the same terms, next, `CN1C(C)(C)CCCC1(C)C`: “inactive”; `CCCCCCCCCCCCCC`: “inactive”.
On to `O=C(OCc1ccccc1)C(=O)OCc1ccccc1`, for which the outcome was inactive.
Still for that read-out and setting: next, `N#Cc1ccc(C(=O)O)cc1`: “inactive”; `Cc1cc2cc3c(C)cc(=O)oc3c(C)c2o1`: “inactive”; `Cc1ccccc1C(=O)Nc1ccc(C(=O)N2CCCC(N(C)C)c3ccccc32)cc1` (stereo not given): “inactive”.
Consider `CN(C)C(=O)CNC(=O)Cc1ccccc1`, for which the molecule was called inactive.
Still for that read-out and setting: to `OCCN(CCO)c1cccc(Cl)c1` belongs “inactive”; to `O=Cc1ccc(Cl)c(Cl)c1`, “inactive”.
